Vaccinia mCherry – vaccinia inhibition (mCherry reporter) | 310,000 compounds, 0.63% hits | Potency, µM (highest dose often 36.5 µM), without a hit: at the highest dose activity change, negative = inhibition, actives largely listed as inhibitors | Vaccinia virus mCherry reporter infection, fluorescence | AID 720579; calls by dose curve; tested in A549 cells; further: nearly all actives have a fitted effect of over 35% in size
Pf growth 96h – P. falciparum growth inhibition at 96 hours | P. falciparum luciferase reporter growth, 96 h | 320,000 compounds, 6.9% hits | Potency, µM (series often up to 28.7 µM), without a hit: top-dose activity change, negative = inhibition, most hits filed as inhibitors | AID 504834
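Compounds incubated with erythrocytes infected by luciferase-expressing P. falciparum (2% hematocrit, 0.05% parasitemia final) for 96 hours, 37 C in 5% CO2. Growth inhibition scored as decreased luciferase luminescence.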
Vaccinia Venus – vaccinia inhibition (Venus reporter); Vaccinia virus Venus reporter expression, fluorescence; Potency, µM (doses to about 36.5 µM), for inactives: at the highest dose activity change, negative = inhibition, actives largely listed as inhibitors; 330,000 compounds, 0.46% hits; calls by dose curve; tested in A549 cells; further: nearly all actives have a fitted effect of over 30% in size
AMA1 RON2 block – disrupts binding of P. falciparum AMA1 to RON2 | AID 720542 | Potency, µM (series often up to 58.2 µM), for the others: top-dose activity change, negative = inhibition, most hits filed as inhibitors | AlphaScreen AMA1-biotinylated RON2 peptide binding | 360,000 compounds, 0.2% hits;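 further: 0% = vehicle wells and -100% = peptide control; nearly all actives have a fitted effect of over 45% in size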
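AMA1 (3D7) with his tag at 25 nM final met compounds first, then biotinylated RON2 peptide at 25 nM; detection used donor plus acceptor beads, 10 µg/mL apiece, read by AlphaScreen after 30 min at room temperature.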
Pf growth 48h – P. falciparum growth inhibition at 48 hours (one generation) | P. falciparum luciferase growth in erythrocytes, 48 h | Potency, µM (doses to about 28.7 µM), for the others: at the top dose activity change, negative = inhibition, actives largely listed as inhibitors | 310,000 compounds, 5.9% hits | AID 504832
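First compound was added to culture medium, then infected red cells at 0.1% parasitemia and 2% hematocrit (final). After incubation at 37 C under 5% CO2, luciferase detection reagent was dispensed and light output recorded.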
Numbers without * were called inactive; i = inactive; ? = inconclusive; . = no result given. Shown are actives, neighbours in structure and some others; about 8.7% of the full set was active somewhere. Unless noted, the call rests on the fitted dose curve; in most records, active means well fitted curve in the direction sought with a large enough effect; inconclusive means small, poorly fitted or top-dose-only effect, or another doubt; inactive means no such curve, though single readings can be large; an effect the other way counts as inactive or inconclusive. Unless noted, on the % scale 0 is the no-effect control and ±100 the full control effect; potency means the concentration at half of the fitted maximal effect.

SMILES | Vaccinia mCherry | Pf growth 96h | Vaccinia Venus | AMA1 RON2 block | Pf growth 48h
CCN(CC)Cc1nc2c(c(=O)[nH]1)C(CC)(CC)Cc1ccccc1-2 | . | -140% | . | 57% | 9.3µM*
CC(=O)N(CCP(=O)(c1ccccc1)c1ccccc1)Cc1ccco1 | . | 9.3µM* | 5% | -9% | -9%
CCOC(=O)c1cccc(NC(=O)Cn2ncc3c(=O)oc4ccccc4c32)c1 | -8% | . | 3% | . | .
COc1cc(NC(=S)NCc2cccnc2)c(OC)cc1Cl | i | 12µM* | -12% | 15% | 5%
CCCCC(=O)N1CCN(c2nc3c(C)c(C)ccc3s2)CC1 | -6% | . | 5% | . | .
CN1C(=O)c2ccccc2N(C)C1c1ccc2c(c1)OCO2 (stereo not drawn) | . | -24% | -9% | 1% | 10µM*
Cn1c(SCC(=O)N2CCN(Cc3ccccc3)CC2)nnc1-c1ccncc1 | . | 2.9µM* | . | -3% | 9%
Cc1cc(C)cc(NC(=O)c2ccc([N+](=O)[O-])o2)c1 | ? | ? | ? | -6% | 13µM*
CCN(CC)Cc1c[nH]c2c(C(=O)OC)cccc12 | -2% | 2.6µM* | -13% | 13% | 0%
CCCOc1ccc(C2c3c(-c4ccccc4O)n[nH]c3C(=O)N2Cc2ccncc2)cc1OCC (stereo not drawn) | -9% | . | -22% | . | .
CC1Sc2ccc(S(=O)(=O)N3CCC(C(=O)N(C)Cc4ccco4)CC3)cc2NC1=O (stereo not drawn) | -20% | 3% | -6% | 1% | 12µM*
O=C(CCCN1C(=O)/C(=C/c2cccs2)SC1=S)NNC(=O)c1ccccc1O | i | 3.3µM* | -13% | 1% | 9%
COc1ccc2[nH]c(-c3cccc(F)c3)cc(=O)c2c1 | ? | 5.2µM* | ? | -2% | ?
CCOC(=O)Cc1csc(NC(=O)/C=C/c2cccc(Br)c2)n1 | ? | -24% | -10% | -1% | 9.3µM*
CN1CCN(C(=O)c2cnn3c(C(F)(F)F)cc(-c4ccc5c(c4)OCO5)nc23)CC1 | . | -28% | . | -7% | -25%
Cc1ccc(-c2noc(CN(C(=O)COc3cc(C)cc(C)c3C)C(C)C)n2)cc1 | -2% | . | 2% | . | .
O=c1c(F)cn(C2CCCO2)c(=O)n1Cc1ccc(Cl)cc1 (stereo not drawn) | . | 57% | . | -4% | 30%
CC1C2CCC3C4CC=C5CC(N(C)C)CC[C@@]5(C)C4CC[C@@]32CN1C (stereo partly drawn) | . | ? | . | . | 15µM*
CCOC(=O)Cn1c(C)c(C#N)c2ccccc21 | -6% | ? | -3% | -1% | -4%
Cc1ccc(C)c(CN2C(=O)c3ccccc3S(=O)c3ccc(C(=O)NCCC4=CCCCC4)cc32)c1 (stereo not drawn) | -11% | . | -19% | . | .
Cc1ccc(-c2c(C(=O)N/N=C/c3ccc(C)o3)nnn2-c2nonc2N)cc1 | . | 2.3µM* | . | 109% | ?
O=C(CCN1C(=O)/C(=C/c2ccccc2)SC1=S)NC1CCS(=O)(=O)C1 (stereo not drawn) | -8% | 13µM* | -6% | -10% | ?
COc1ccccc1CNC(=O)C(=O)NCCC1CCCCN1S(=O)(=O)c1ccc(C)cc1 (stereo not drawn) | -26% | ? | ? | -22% | 12µM*
COc1ccccc1Cn1c(=O)c2ccccc2n2c(SCc3csc(C)n3)nnc12 | -7% | 5.2µM* | -18% | 0% | ?
COCCNC(=S)N/N=C(\C)c1ccc(O)cc1 | i | 37% | -7% | 23% | 29%
SMILES | Vaccinia mCherry | Pf growth 96h | Vaccinia Venus | AMA1 RON2 block | Pf growth 48h
CC(C)OC(=O)c1nn2c(C(F)(F)F)cc(-c3ccco3)nc2c1Cl | . | 13µM* | -18% | 4% | 8%
O=C(Cn1c(C(F)(F)F)nc2ccccc21)OCC(=O)c1c[nH]c2ccccc12 | i | 4.1µM* | -6% | 0% | 12µM*
CCOc1ccc(OCC)c(NC(=O)c2cnc(SC)nc2-c2ccccc2)c1 | -8% | . | -1% | . | .
CC[n+]1ccnc2ccccc21 | 18µM* | . | 13µM* | . | .
Cc1c(O)c(CN(C)C)cc2c1oc(=O)c1ccccc12 | -17% | 2.1µM* | -8% | -5% | 4.1µM*
Oc1cccc(-c2nc3c4c(ncn3n2)-c2ccccc2CC42CCCC2)c1 | 13µM* | 9.3µM* | 18µM* | -10% | 12µM*
N#CCC(=O)N/N=C/c1cc(Br)ccc1OCc1cccc2ccccc12 | . | ? | . | 12% | 13µM*
CCC(=O)N1CCc2cc(Br)cc(S(=O)(=O)N3CCC(C(=O)NC(C)C)CC3)c21 | -8% | 6% | 1% | -21% | 6.6µM*
Cc1noc2ncnc(N3CCN(c4ccccc4F)CC3)c12 | -5% | . | -3% | . | .
COc1cccc(-c2cc(C(F)(F)F)n3nc(C(=O)N4CCCCC4c4cccnc4)cc3n2)c1 (stereo not drawn) | i | ? | -13% | -1% | 3.7µM*
CCOc1ccc(C(=O)CSc2nc3cc(C(=O)NC4CCCC4)ccc3c(=O)n2CC2CCCO2)cc1 (stereo not drawn) | -7% | . | -1% | . | .
COc1ccc([C@@H]2[C@@H]3C(=O)N(C(C)(C)C)C(=O)[C@@H]3[C@]3(Cc4ccc(Cl)cc4)C(=O)N(c4ccc(OC)cc4)C(=O)N23)cc1 | i | 13µM* | -11% | -7% | ?
CNc1cc[n+](C)c2ccccc12 | 32% | . | -9% | . | .
O=c1cc(O)c2c([nH]1)CCC2 | -23% | . | -10% | . | .
CCCn1c(-c2cccc(Br)c2)nc2ccccc21 | -7% | . | -11% | . | .
O=C(CSc1nc2c(cnn2-c2ccc(F)cc2)c(=O)[nH]1)N1N=C(c2cccs2)CC1c1ccc(F)cc1 (stereo not drawn) | . | 9.3µM* | . | . | ?
Cc1cc(NC(=O)c2cc(-c3ccc(Cl)cc3)on2)nn1Cc1ccc(Cl)cc1 | i | . | -27% | . | .
CCOc1ccccc1NC(=O)C1CCCN(S(=O)(=O)c2ccc(OC)c(C)c2)C1 (stereo not drawn) | . | . | -12% | -3% | 10µM*
COC(=O)C(NC(=O)CCc1c(C)nc2c(-c3ccccc3)c(C)nn2c1C)C(C)C (stereo not drawn) | -2% | . | -7% | . | .
CCOC(=O)c1ccc(NC(=O)CC2C(=O)N(c3cccc(OC)c3)C(=O)N2Cc2ccc(OC)cc2)cc1 (stereo not drawn) | -2% | . | -1% | . | .
CCn1nnc2c(=O)oc3ccccc3c21 | -5% | 4.1µM* | -2% | 24% | -26%
CC1Sc2ccc(S(=O)(=O)N3CCC(C(=O)N(C)Cc4ccccc4)CC3)cc2NC1=O (stereo not drawn) | -12% | 5.9µM* | -9% | -2% | 9.3µM*
CCn1cnc2c1c(=O)n(CC(=O)NCc1ccccc1)c(=O)n2Cc1ccccc1 | -24% | ? | -11% | 5% | ?
CC(C)CN1C(=O)c2ccc(NC(=O)c3ccco3)cc2C1=O | i | ? | 0% | 4% | -8%
COc1ccc(C)cc1N(C(=O)c1ccccc1F)c1nc2ccccc2s1 | -12% | 17µM* | -2% | -5% | 9.3µM*
Fc1ccc(-n2cc(CNCCc3ccccn3)c(-c3ccccc3Cl)n2)cc1 | -23% | 23% | -21% | 23% | 8.3µM*
Cc1cn(C)c(CC(=O)N2CCN(c3cccc(C(F)(F)F)c3)CC2)c1C(=O)O | -6% | . | -2% | . | .
CCn1c(=O)c2cc(C(=O)Nc3cc(OC)c(OC)c(OC)c3)sc2c2ccccc21 | -12% | . | -21% | . | .
C=CCn1cnc2c(c1=O)c1nc3ccccc3nc1n2/N=C/c1cccc(OC)c1OC | -6% | -10% | -6% | -9% | ?

Source: PubChem BioAssay
